The first assay concerns the target Proto-oncogene tyrosine-protein kinase receptor Ret (Homo sapiens) (UniProt P07949). Particulars: at 1 µM.
Sequence of Proto-oncogene tyrosine-protein kinase receptor Ret (Homo sapiens) (P07949 whole entry): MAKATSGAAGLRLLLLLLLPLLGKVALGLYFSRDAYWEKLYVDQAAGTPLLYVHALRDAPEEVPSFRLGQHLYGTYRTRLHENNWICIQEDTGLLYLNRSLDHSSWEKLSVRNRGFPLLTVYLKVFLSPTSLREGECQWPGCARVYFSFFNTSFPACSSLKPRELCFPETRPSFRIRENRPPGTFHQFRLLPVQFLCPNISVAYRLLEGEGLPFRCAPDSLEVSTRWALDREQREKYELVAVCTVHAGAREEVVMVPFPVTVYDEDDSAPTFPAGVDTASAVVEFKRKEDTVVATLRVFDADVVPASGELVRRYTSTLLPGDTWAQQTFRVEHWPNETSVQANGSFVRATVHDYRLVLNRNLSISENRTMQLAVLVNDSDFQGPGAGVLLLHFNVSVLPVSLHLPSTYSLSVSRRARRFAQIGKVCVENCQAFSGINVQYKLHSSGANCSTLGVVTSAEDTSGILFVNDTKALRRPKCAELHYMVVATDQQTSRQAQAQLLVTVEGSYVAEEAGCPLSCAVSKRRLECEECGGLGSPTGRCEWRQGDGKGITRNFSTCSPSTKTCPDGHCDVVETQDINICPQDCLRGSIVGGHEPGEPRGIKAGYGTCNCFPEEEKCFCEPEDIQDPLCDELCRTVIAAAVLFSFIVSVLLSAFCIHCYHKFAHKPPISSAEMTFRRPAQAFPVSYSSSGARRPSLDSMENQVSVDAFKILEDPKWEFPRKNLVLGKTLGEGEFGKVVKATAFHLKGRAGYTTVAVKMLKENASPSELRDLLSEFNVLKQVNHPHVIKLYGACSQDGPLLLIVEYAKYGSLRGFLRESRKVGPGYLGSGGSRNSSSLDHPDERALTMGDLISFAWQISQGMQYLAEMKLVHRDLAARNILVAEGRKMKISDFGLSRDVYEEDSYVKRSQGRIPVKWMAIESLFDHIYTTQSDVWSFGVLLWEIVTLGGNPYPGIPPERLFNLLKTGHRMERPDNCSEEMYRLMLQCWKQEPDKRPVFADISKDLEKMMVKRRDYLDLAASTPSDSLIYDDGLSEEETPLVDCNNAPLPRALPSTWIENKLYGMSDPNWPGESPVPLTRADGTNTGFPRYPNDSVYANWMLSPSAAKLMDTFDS
The term residual activity denotes the signal under treatment as a percentage of the control signal. With `COc1cc2ncnc(Nc3ccc(NC(=O)c4ccccc4)cc3)c2cc1OC`, the residual activity amounted to 56%. For `CCN(CC)C(=O)c1ccc(Nc2nc(OCC3CCCCC3)c3nc[nH]c3n2)cc1`, the residual activity worked out at 3%. The same measure, in the same setting: next, `Cc1ccc(S(=O)(=O)/C=C/C#N)cc1`: 115%; `Oc1n[nH]c2nnc(-c3c(-c4ccccc4)nn4ccccc34)cc12`: 102%; `Cc1nc(-c2ccccc2)c(-c2ccncc2)o1`: 11%. `Oc1ccc(-c2nc(-c3ccc(F)cc3)c(-c3ccncc3)[nH]2)cc1`: the residual activity amounted to 101%. The same measure, in the same setting: next, `COc1cc2ncnc(Nc3ccc(O)c(Br)c3)c2cc1OC`: 23%; `CO[C@H]1C[C@@H]2CC[C@@H](C)[C@@](O)(O2)C(=O)C(=O)N2CCCC[C@H]2C(=O)O[C@H]([C@H](C)C[C@@H]2CC[C@@H](O)[C@H](OC)C2)CC(=O)[C@H](C)/C=C(\C)[C@@H](O)[C@@H](OC)C(=O)[C@H](C)C[C@H](C)/C=C/C=C/C=C/1C`: 102%; `Cn1cnc2cc3c(Nc4cccc(Br)c4)ncnc3cc21`: 66%. On the same count and under the same terms, next, `O=C1NC(=O)c2cc(Nc3ccc(F)cc3)c(Nc3ccc(F)cc3)cc21`: 91%.

On to `c1ccc(-c2n[nH]cc2-c2ccnc3ccccc23)nc1`, for which the residual activity was determined as 104%. On to `O=C1NC(=O)/C(=C\c2ccc3nccnc3c2)S1`, for which the residual activity was 98%. The same measure, in the same setting: the figure for `CO[C@@H]1[C@H](N(C)C(=O)c2ccccc2)C[C@H]2O[C@]1(C)n1c3ccccc3c3c4c(c5c6ccccc6n2c5c31)C(=O)NC4` is 8%; for `COc1ccc(OC)c2c(=S)c3ccccc3[nH]c12` it is 110%.

Take `N#CCCc1ccc2c(c1)-c1[nH]c3ccc([N+](=O)[O-])cc3c1CC(=O)N2`: the residual activity is 80%. Still for that read-out and setting: next, `CC#CC(=O)Nc1cc2c(Nc3ccc(F)c(Cl)c3)ncnc2cn1`: 100%. Still for that read-out and setting: the figure for `O=C1Nc2ccccc2/C1=C1/Nc2ccccc2/C1=N\OCCC(O)CO` (stereo not given) is 2%. Same read-out and setting: the figure for `c1ccc(-c2n[nH]c3c2oc2ccccc23)cc1` is 74%; for `Cc1cncc2cccc(S(=O)(=O)N3CCCN(C(=O)CN)C[C@H]3C)c12` it is 91%.

For `CO[C@H]1[C@@H](OC)C[C@H](C)[C@@H](OC)C2=CC(=O)C=C(NC(=O)/C(C)=C/C=C/[C@H](OC)[C@@H](OC(N)=O)/C(C)=C/[C@@H]1C)C2=O`, the residual activity was 108%. On the same count and under the same terms, next, `Oc1ccc(Nc2nc(-c3ccc(Cl)cc3)cs2)cc1`: 97%. Same read-out and setting: next, `COc1cc2ncnc(Nc3ccc(Oc4ccccc4)cc3)c2cc1OC`: 25%; `COc1cc2ncc(-c3ccccc3)nc2cc1OC`: 94%; `Cc1cc(Nc2nc(-c3ccccc3)nc3ccccc23)n[nH]1`: 2%.

As for `Nc1n[nH]c2nnc(-c3c(-c4ccccc4)nn4ccccc34)cc12`, the residual activity stood at 108%. On the same count and under the same terms, the figure for `O=C1Nc2ccc(Br)cc2/C1=C\c1cc2c([nH]1)CCCC2` is 74%. With `Ic1cccc(CSc2nnc(-c3ccncc3)o2)c1`, the residual activity turned out to be 93%.

Turning to `Cc1cccc(-c2[nH]c(C(C)(C)C)nc2-c2ccc3c(c2)OCO3)n1`, the residual activity came to 98%. As for `Cn1nc2c3c(cccc31)C(=O)c1ccccc1-2`, the residual activity amounted to 93%. On the same count and under the same terms, next, `O=c1c2ccccc2[nH]c(=S)n1CCN1CCC(=C(c2ccc(F)cc2)c2ccc(F)cc2)CC1`: 104%.

In the case of `Cc1ccc(NC2=CC(=O)c3sc(C)nc3C2=O)cc1`, the residual activity was 109%. The same measure, in the same setting: the figure for `COc1cc2ncnc(N3CCN(C(=O)Nc4ccc(Oc5ccccc5)cc4)CC3)c2cc1OC` is 101%.

The target is the same in the next assay. Conditions: at 10 µM.
Consider `COc1cc2ncnc(Nc3ccc(NC(=O)c4ccccc4)cc3)c2cc1OC`, for which the residual activity is 12%. On the same count and under the same terms, next, `CCN(CC)C(=O)c1ccc(Nc2nc(OCC3CCCCC3)c3nc[nH]c3n2)cc1`: 0%.

On to `Cc1ccc(S(=O)(=O)/C=C/C#N)cc1`, for which the residual activity is 90%. The same measure, in the same setting: next, `Oc1n[nH]c2nnc(-c3c(-c4ccccc4)nn4ccccc34)cc12`: 80%.

With `Cc1nc(-c2ccccc2)c(-c2ccncc2)o1`, the residual activity was 7%. Still for that read-out and setting: next, `Oc1ccc(-c2nc(-c3ccc(F)cc3)c(-c3ccncc3)[nH]2)cc1`: 47%.

Regarding `COc1cc2ncnc(Nc3ccc(O)c(Br)c3)c2cc1OC`, the residual activity was determined as 1%. On the same count and under the same terms, next, `CO[C@H]1C[C@@H]2CC[C@@H](C)[C@@](O)(O2)C(=O)C(=O)N2CCCC[C@H]2C(=O)O[C@H]([C@H](C)C[C@@H]2CC[C@@H](O)[C@H](OC)C2)CC(=O)[C@H](C)/C=C(\C)[C@@H](O)[C@@H](OC)C(=O)[C@H](C)C[C@H](C)/C=C/C=C/C=C/1C`: 107%; `Cn1cnc2cc3c(Nc4cccc(Br)c4)ncnc3cc21`: 65%. On the same count and under the same terms, the figure for `O=C1NC(=O)c2cc(Nc3ccc(F)cc3)c(Nc3ccc(F)cc3)cc21` is 86%. Still for that read-out and setting: the figure for `c1ccc(-c2n[nH]cc2-c2ccnc3ccccc23)nc1` is 91%. Turning to `CN(C)CCCn1cc(C2=C(c3c[nH]c4ccccc34)C(=O)NC2=O)c2ccccc21`, the residual activity amounted to 64%. For the compound `O=C1NC(=O)/C(=C\c2ccc3nccnc3c2)S1`, the residual activity is 96%.

Turning to `CO[C@@H]1[C@H](N(C)C(=O)c2ccccc2)C[C@H]2O[C@]1(C)n1c3ccccc3c3c4c(c5c6ccccc6n2c5c31)C(=O)NC4`, the residual activity came out at 5%. Regarding `COc1ccc(OC)c2c(=S)c3ccccc3[nH]c12`, the residual activity worked out at 96%. `N#CCCc1ccc2c(c1)-c1[nH]c3ccc([N+](=O)[O-])cc3c1CC(=O)N2`: the residual activity amounted to 49%. On the same count and under the same terms, the figure for `CC#CC(=O)Nc1cc2c(Nc3ccc(F)c(Cl)c3)ncnc2cn1` is 104%; for `O=C1Nc2ccccc2/C1=C1/Nc2ccccc2/C1=N\OCCC(O)CO` (stereo not given) it is -1%; for `c1ccc(-c2n[nH]c3c2oc2ccccc23)cc1` it is 47%.

With `Cc1cncc2cccc(S(=O)(=O)N3CCCN(C(=O)CN)C[C@H]3C)c12`, the residual activity stood at 90%. Still for that read-out and setting: next, `CO[C@H]1[C@@H](OC)C[C@H](C)[C@@H](OC)C2=CC(=O)C=C(NC(=O)/C(C)=C/C=C/[C@H](OC)[C@@H](OC(N)=O)/C(C)=C/[C@@H]1C)C2=O`: 106%.

As to `Oc1ccc(Nc2nc(-c3ccc(Cl)cc3)cs2)cc1`, the residual activity was 87%. Still for that read-out and setting: the figure for `COc1cc2ncnc(Nc3ccc(Oc4ccccc4)cc3)c2cc1OC` is 7%. On the same count and under the same terms, the figure for `COc1cc2ncc(-c3ccccc3)nc2cc1OC` is 92%.

Consider `Cc1cc(Nc2nc(-c3ccccc3)nc3ccccc23)n[nH]1`, for which the residual activity turned out to be 0%. As for `Nc1n[nH]c2nnc(-c3c(-c4ccccc4)nn4ccccc34)cc12`, the residual activity stood at 58%.

For `O=C1Nc2ccc(Br)cc2/C1=C\c1cc2c([nH]1)CCCC2`, the residual activity stood at 69%.

Regarding `Ic1cccc(CSc2nnc(-c3ccncc3)o2)c1`, the residual activity was 74%. Still for that read-out and setting: next, `Cc1cccc(-c2[nH]c(C(C)(C)C)nc2-c2ccc3c(c2)OCO3)n1`: 107%; `Cn1nc2c3c(cccc31)C(=O)c1ccccc1-2`: 63%. The same measure, in the same setting: next, `O=c1c2ccccc2[nH]c(=S)n1CCN1CCC(=C(c2ccc(F)cc2)c2ccc(F)cc2)CC1`: 108%. Same read-out and setting: next, `Cc1ccc(NC2=CC(=O)c3sc(C)nc3C2=O)cc1`: 97%; `COc1cc2ncnc(N3CCN(C(=O)Nc4ccc(Oc5ccccc5)cc4)CC3)c2cc1OC`: 82%.

Values taken from ChEMBL document CHEMBL2218924, “A broad activity screen in support of a chemogenomic map for kinase signalling research and drug discovery” (Biochem J, 2013).
